From ChEMBL document CHEMBL4513141, “CO-ADD screening of NIH (USA) - Clinical Collection” (2021)
Results with a measured potency or affinity are listed apart.

Tests used:
[1] = system: Klebsiella pneumoniae; conditions: Concentration 20 uM; ASSAY_TEST Inhibition of Bacterial Growth; detection method Absorption (OD600); MEDIA CAMHB; plate type 384well; NBS; CORNING #3640; time 18 hr
[2] = system: Candida albicans; conditions: 20 µM
[3] = system: Cryptococcus neoformans; conditions: Concentration 20 uM; ASSAY_TEST Inhibition of Fungal Growth; detection method Resazurin; Absorption (OD600-OD570); plate type 384well; NBS; CORNING #3640

SMILES	Inhibition [1]	Inhibition [2]	Inhibition [3]
CCCNCC(O)COc1ccccc1C(=O)CCc1ccccc1 (configuration not stated) [PROPAFENONE]	6.97%	0.01%	-5.76%
COc1ccc(-c2cc(=O)c3c(OC)c(OC)c(OC)c(OC)c3o2)cc1OC [NOBILETIN]	4.76%	7.12%	-2.3%
CS(=O)(=O)c1ccc(C2=C(c3ccccc3)C(=O)OC2)cc1 [ROFECOXIB]	8.3%	2.84%	-2.65%
Cc1cn([C@H]2C=C[C@@H](CO)O2)c(=O)[nH]c1=O [STAVUDINE]	14.08%	2.99%	0.51%
CN1C(C(=O)Nc2ccccn2)=C(O)c2ccccc2S1(=O)=O.O	9.7%	7.55%	-5.24%
Cc1occc(=O)c1O [MALTOL]	10.28%	4.42%	-2.15%
CCN(CC)CC1CCCCN1CC(=O)N1c2ccccc2C(=O)Nc2cccnc21 (configuration not stated) [OTENZEPAD]	12.92%	3.03%	3.45%
CC#C[C@]1(O)CC[C@H]2[C@@H]3CCC4=CC(=O)CCC4=C3[C@@H](c3ccc(N(C)C)cc3)C[C@@]21C [MIFEPRISTONE]	3.7%	3.98%	-10.45%
CC(C)(C)NCC(O)COc1cccc2c1CC(O)C(O)C2 (configuration not stated) [NADOLOL]	10.61%	1.18%	-8.66%
CCCCC(=O)OC1(C(=O)CO)CCC2C3CCC4=CC(=O)CCC4(C)C3C(O)CC21C (configuration not stated)	9.82%	3.16%	-1.86%
C[n+]1ccccc1/C=N/O.[Cl-] [PRALIDOXIME CHLORIDE]	15.84%	0.76%	-2.73%
O=c1c(-c2ccccc2)c1-c1ccccc1 [DIPHENCYPRONE]	-5.06%	5.88%	10.54%
COc1ccc(Cl)cc1C(=O)NCCc1ccc(S(=O)(=O)NC(=O)NC2CCCCC2)cc1 [GLYBURIDE]	8.21%	-0.39%	1.86%
Cc1ccccc1C(OCCN(C)C)c1ccccc1.Cl (configuration not stated) [ORPHENADRINE HYDROCHLORIDE]	11.73%	1.54%	-6.53%
Cl.O.O=C(c1ccc(F)cc1)C1CCN(CCn2c(=S)[nH]c3ccccc3c2=O)CC1	11.14%	3.36%	0.24%
CC1=C(/C=C/C(C)=C/C=C/C(C)=C/C(=O)O)C(C)(C)CCC1 [TRETINOIN]	14.57%	2.93%	-0.54%
C[C@H]1O[C@@H](O[C@H]2[C@@H](O)C[C@H](O[C@H]3[C@@H](O)C[C@H](O[C@H]4CC[C@@]5(C)[C@H](CC[C@@H]6[C@@H]5C[C@@H](O)[C@]5(C)C(C7=CC(=O)OC7)CC[C@]65O)C4)O[C@@H]3C)O[C@@H]2C)C[C@H](O)[C@@H]1O (some centres not stated)	10.13%	4.95%	-6%
CC1CNc2c(cccc2S(=O)(=O)N[C@@H](CCCNC(=N)N)C(=O)N2CC[C@@H](C)C[C@@H]2C(=O)O)C1 (some centres not stated) [ARGATROBAN]	8.18%	4.39%	-2.44%
Cc1nc2n(c(=O)c1CCN1CCC(c3noc4cc(F)ccc34)CC1)CCCC2 [RISPERIDONE]	4.8%	0.09%	-0.58%
CN1CCN(C2=Nc3cc(F)ccc3Cc3ccccc32)CC1 [FLUPERLAPINE]	11.17%	3.99%	-6.37%
CCC(=O)O[C@]1(C(=O)SCF)[C@H](C)C[C@H]2[C@@H]3C[C@H](F)C4=CC(=O)C=C[C@]4(C)[C@@]3(F)[C@@H](O)C[C@@]21C [FLUTICASONE PROPIONATE]	6.12%	10.1%	-1.8%
COc1cc(C(=O)NS(=O)(=O)c2ccccc2C)ccc1Cc1cn(C)c2ccc(NC(=O)OC3CCCC3)cc12 [ZAFIRLUKAST]	3.3%	0.8%	1.96%
CNCC[C@H](Oc1cccc2ccccc12)c1cccs1.Cl [DULOXETINE HYDROCHLORIDE]	5.49%	3.07%	-2.99%
CCC1=C[C@H]2CN(C1)Cc1c([nH]c3ccccc13)[C@@](C(=O)OC)(c1cc3c(cc1OC)N(C)[C@H]1[C@@](O)(C(=O)OC)[C@H](OC(C)=O)[C@]4(CC)C=CCN5CC[C@]31[C@@H]54)C2.O=C(O)C(O)C(O)C(=O)O.O=C(O)C(O)C(O)C(=O)O	8.46%	4.55%	-7.91%
